Reference: PubChem BioAssay (NCI)
Where “and” joins values, the source holds several entries; their conditions need not be identical. Identical values can stand only once. Compounds without any hit were thinned out: in the full panel of roughly 83,000, 20% have a hit.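 Activity criterion: percent growth below 10, measured after cells in 96-well plates were exposed to a single compound concentration for 48 hours.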 Calls of active or inactive are those of the source.

System: HL-60(TB) leukemia
Test: NCI-60 one-dose screen, 48 h (100 = growth as untreated, 0 = no growth, -100 = all killed)
Conditions: 10 µM unless noted

Row | Structure (SMILES) | growth
1 | N#CC1C(=O)c2ccccc2C1c1ccccc1 (centres undefined) | 108% (inactive) and 103% (inactive)
2 | N#Cc1c(N)nc2c(nnn2-c2cccc(C(F)(F)F)c2)c1N | 95.2% (inactive)
3 | CS(=O)CC(=N\O)/C(CS(C)=O)=N\O (centres undefined) | 101% (inactive)
4 | CN(C)c1ccc(-c2c(C#N)c(N)nn2C(=O)c2ccc(NC(=O)c3ccccn3)cc2)cc1 | 96.5% (inactive)
5 | Cc1ccc(Cc2cnc(NC(=O)c3cc(Br)cs3)s2)cc1 | 8.08% (active)
6 | C[C@H](c1nc2ccc(N)cc2[nH]1)[C@H]1CC[C@H]2[C@@H]3CCC4=CC(=O)CC[C@]4(C)[C@H]3CC[C@]12C | -50.2% (active)
7 | Cc1cccc2c3c(sc12)C(c1ccc(Cl)cc1)C(C#N)=C(/N=C/c1ccc(Cl)cc1)O3 (centres undefined) | -22% (active)
8 | O=S(=O)(Nc1nccs1)c1ccc(Nc2nc(-c3ccncc3)cs2)cc1 | 98.6% (inactive)
9 | O=C1OC(=O)C2C3CC(c4ccccc43)C12 (centres undefined) | 112% (inactive)
10 | O=C(CCCCCCSc1nc(-c2ccc(Cl)cc2)cc(-c2ccc(Cl)cc2)n1)NO | 9.99% (active)
11 | COc1cc(C(=O)n2nc(N3CCN(C)CC3)c3cc(N)ccc32)cc(OC)c1OC | 1.68% (active)
12 | Cc1ccc(-c2noc(CC(=O)c3ccc([N+](=O)[O-])cc3)n2)cc1 | 65.2% (inactive)
13 | O=C(N/N=C/c1ccc(Cl)cc1Cl)c1ccccc1Nc1cccc(C(F)(F)F)c1 | 85.7% (inactive)
14 | Nc1c(C(=O)Nc2cccc3ccccc23)sc2nc3c(cc12)C(=O)CCC3 | 3.95% (active)
15 | O=c1[nH]cnc2c1ncn2C1OC(CO)C(O)C1O (centres undefined) | 97.1% (inactive) and 89.3% (inactive) and 101% (inactive)
16 | C=C1C(=O)O[C@H]2[C@H]1CC/C(COC(=O)NCc1c[nH]c3ccc(OC)cc13)=C\CC[C@@]1(C)O[C@@H]21 | -35.8% (active)
17 | CC(C)Sc1nc(NN)c(C#N)c(-c2ccccc2)n1 | 98.8% (inactive)
18 | COc1ccc(-c2nc3ccc4[nH]ncc4c3c3c2CCCC3)cc1B(O)O | 64.6% (inactive)
19 | Cc1ccc(S(=O)(=O)C2=C3C(=C(c4ccccc4)c4ccccc43)CN(S(=O)(=O)c3ccc(C)cc3)C2)cc1 | 65.7% (inactive)
20 | O=C(Nc1ccc2cc3ccc(NC(=O)NC4CCCCC4)cc3nc2c1)NC1CCCCC1 | 99.3% (inactive)

Row | Structure (SMILES) | growth
21 | COc1cccc(-c2nc3occn3c2-c2ccnc(NCCCNS(=O)(=O)c3cccc(F)c3)n2)c1 | 112% (inactive)
22 | COc1ccc(/C=C/c2nc(Nc3ccc(Cl)cc3)c3ccccc3n2)cc1 | -11.3% (active)
23 | c1cc2[nH]ncc2cc1-c1nc2ccc3[nH]ncc3c2c2c1CCCC2 | -18.3% (active)
24 | COC(=O)c1cc(=O)nc(N/N=C/c2ccco2)s1 | 116% (inactive)
25 | Cc1cc(N(CCNc2ccnc3cc(Cl)ccc23)Cc2ccco2)nc(Cl)n1 | -61.9% (active)
26 | O=C(NCCNc1nccc(-c2c(-c3cccc(O)c3)nc3sccn23)n1)c1cccc(C(F)(F)F)c1 | 95.5% (inactive)
27 | C#CCOc1cccc(Nc2ncnc3c(NC(=O)C=C)cccc23)c1 | -4.75% (active)
28 | O=C1c2ccccc2-c2c1c1c(=O)[nH]c3ccccc3c1n2Cc1ccccc1 | 73.9% (inactive)
29 | CCOC(=O)C1=C(C)n2nc(CC#N)c(C#N)c2NC1c1ccc(Cl)cc1 (centres undefined) | 105% (inactive)
30 | N#Cc1c(-c2ccccc2)cc(-c2ccccc2)n(CCCCCC(=O)Nc2ccccc2N)c1=O | 2.68% (active)
31 | Fc1c[c-]c(-c2ccccn2)c(F)c1.Fc1c[c-]c(-c2ccccn2)c(F)c1.[Cl][Pt+].[Cl][Pt+].c1ccc([PH+](C[PH+](c2ccccc2)c2ccccc2)c2ccccc2)cc1 | 6.62% (active)
32 | O=C(Nc1ccc(F)cc1F)c1cc(Br)ccc1O | -36.2% (active)
33 | N#Cc1c(N)nc2c(C#N)c(NC(=O)c3ccccc3)nn2c1-c1ccccc1 | 93% (inactive)
34 | COc1ccc(C(=O)NC(=O)Nc2cc3c(cc2F)/C(=C/c2[nH]c(C)c(CCC(=O)O)c2C)C(=O)N3)c(F)c1 | 20.9% (inactive)
35 | COc1cccc(C2CC(c3cc(OC)c(OC)c(OC)c3)=NN2)c1 (centres undefined) | 55.1% (inactive)
36 | Cn1c(=O)c2c(nc(NC3=NS(=O)(=O)c4ccccc43)n2CC(=O)N2CCc3ccccc32)n(C)c1=O | 111% (inactive)
37 | CCN1C(=O)N[C@H]2[C@@H]3NC(=O)c4ccc(Cl)n4[C@@H]3C[C@]21O | -20.6% (active)
38 | CC(=O)C(CO)C(=O)Nc1ccccc1 (centres undefined) | 100% (inactive)
39 | CC[C@@H](C(=O)[C@@H](C)[C@@H](O)[C@H](C)[C@@H]1O[C@@H]([C@@H](CC)C(=O)NCCc2ccc(F)cc2)CC[C@@H]1C)C1O[C@]2(C=CC(=O)[C@]3(CC[C@@](C)([C@H]4CC[C@](O)(CC)[C@H](C)O4)O3)O2)[C@H](C)C[C@@H]1C (some centres undefined) | 6.93% (active)
